Consider 104 molecules from PubChem BioAssay AID1835 (Johns Hopkins Ion Channel Center, 2009).

Out of some 2,400 compounds screened, about 750 (31%) were called active. The list shows a part of the results. Unmarked numbers belong to inactive results.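 Rule for the calls: active = median signal gain over dofetilide-blocked control wells reaching their mean plus 3 SD, so readout 1 at least 0; inactive = the rest.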

For this experiment, the target named is Voltage-gated inwardly rectifying potassium channel KCNH2 (Homo sapiens) (UniProt Q12809). Put plainly: hERG protection against dofetilide inhibition, confirmation, cell-based, thallium flux, duplicate retest, dofetilide IC70 (AID 1835). The settings on record: hERG cell line, FluxOR thallium flux, dofetilide-blocked; at 10 µM; stronger effect = higher value. For orientation: hERG is a cardiac potassium channel; its block is linked to QT prolongation.
Sequence of Voltage-gated inwardly rectifying potassium channel KCNH2 (Homo sapiens) (Q12809 whole entry, looked up): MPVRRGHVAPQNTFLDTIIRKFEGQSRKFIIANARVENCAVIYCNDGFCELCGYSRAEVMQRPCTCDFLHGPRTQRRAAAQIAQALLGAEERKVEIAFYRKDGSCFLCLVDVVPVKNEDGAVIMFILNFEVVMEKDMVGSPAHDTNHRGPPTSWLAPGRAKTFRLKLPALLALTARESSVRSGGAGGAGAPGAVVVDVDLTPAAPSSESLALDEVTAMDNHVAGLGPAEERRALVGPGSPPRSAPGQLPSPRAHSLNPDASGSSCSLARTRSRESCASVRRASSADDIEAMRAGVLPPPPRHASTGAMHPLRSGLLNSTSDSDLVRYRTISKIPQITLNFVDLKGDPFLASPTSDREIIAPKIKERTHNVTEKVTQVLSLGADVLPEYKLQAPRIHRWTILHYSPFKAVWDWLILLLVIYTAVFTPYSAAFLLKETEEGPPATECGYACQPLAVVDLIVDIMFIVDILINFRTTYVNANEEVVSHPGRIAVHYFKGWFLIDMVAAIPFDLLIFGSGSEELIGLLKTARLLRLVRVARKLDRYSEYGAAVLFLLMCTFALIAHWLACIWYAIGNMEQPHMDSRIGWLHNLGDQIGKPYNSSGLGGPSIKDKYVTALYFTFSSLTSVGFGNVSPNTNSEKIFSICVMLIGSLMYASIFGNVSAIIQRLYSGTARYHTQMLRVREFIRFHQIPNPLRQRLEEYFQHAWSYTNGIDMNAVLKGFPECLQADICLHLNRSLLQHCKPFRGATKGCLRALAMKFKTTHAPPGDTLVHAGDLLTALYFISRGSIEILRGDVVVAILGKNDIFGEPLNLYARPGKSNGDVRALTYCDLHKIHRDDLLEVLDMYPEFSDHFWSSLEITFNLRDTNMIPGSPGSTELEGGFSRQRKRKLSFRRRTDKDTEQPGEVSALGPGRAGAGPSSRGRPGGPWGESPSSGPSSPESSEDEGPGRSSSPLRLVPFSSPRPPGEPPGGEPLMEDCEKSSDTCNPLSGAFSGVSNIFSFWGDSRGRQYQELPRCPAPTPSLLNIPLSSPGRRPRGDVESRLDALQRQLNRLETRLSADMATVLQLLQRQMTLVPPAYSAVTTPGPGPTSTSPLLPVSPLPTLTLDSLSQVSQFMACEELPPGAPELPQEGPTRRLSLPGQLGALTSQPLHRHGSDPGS
In the case of `CCOCCCn1c(=S)[nH]c2cc(C(=O)NCCOC)ccc2c1=O`, the activity increase over dofetilide control, less the hit threshold is -13%. Under `O=C(N/N=C/c1ccc2cccc(OCc3ccccc3)c2n1)c1ccc(Br)cc1` stands -9%; under `O=C(NC(=S)N1CCN(c2ccc(Cl)cc2[N+](=O)[O-])CC1)c1cccs1`, 12% (active). The value for `Cc1csc(NC(=O)c2cn3ccccc3n2)n1` was -12%. Regarding `CCC(C)NC(=O)CSc1ncnc2sccc12` (centres undefined), the activity increase over dofetilide control, less the hit threshold is -7%. The value for `CC1CCc2c(sc3[nH]c(=S)n(C)c(=O)c23)C1` (centres undefined) was 82% (active); that for `O=S(=O)(c1ccc(F)cc1)N1CCN(c2ccc(F)cc2)CC1` was -15%; that for `Cc1nn(-c2ccccc2)c(N2CCCC2)c1/C=N/O` was -16%.

For `S=c1nc(Cc2ccccc2)[nH]c2ccccc12`, the activity increase over dofetilide control, less the hit threshold is 78% (active). Take `Nc1nonc1-n1nnc(C(=O)N/N=C/c2cccc(Cl)c2Cl)c1CN1CCCC1`: the activity increase over dofetilide control, less the hit threshold was 5% (active). `S=c1[nH]cnc2scc(-c3ccc(Br)cc3)c12`: the activity increase over dofetilide control, less the hit threshold was 33% (active). Under `S=c1nc(-c2ccccc2)c(-c2ccccc2)n[nH]1` stands -9%. Under `O=C(NC(=S)N1CCN(Cc2ccc3c(c2)OCO3)CC1)c1cccc(Br)c1` stands 48% (active); under `Cc1nc(-c2cc(C#N)c(Sc3ccc(Cl)cc3Cl)nc2C)cs1`, -4%; under `Cc1cc2[nH]c(=O)c(=O)[nH]c2cc1S(=O)(=O)N1CCN(c2cccc(C)c2C)CC1`, -5%. Consider `CC1=C(C)CS(=O)N(c2ccc(S(N)(=O)=O)cc2)C1` (centres undefined), for which the activity increase over dofetilide control, less the hit threshold is -3%. Under `NC(=O)CC1NC(=O)c2ccccc21` (centres undefined) stands -10%; under `O=C(NC1CCCC1)C(c1ccncc1)N(C(=O)Cn1nnc(-c2ccccc2F)n1)c1cccc(F)c1` (centres undefined), -14%; under `Oc1c(Cl)cc(Cl)cc1C=Nc1ccc(Br)cc1`, 8% (active).

With `O=C(CN1CCCCCC1)Nc1ccc(Oc2ccccc2)cc1`, the activity increase over dofetilide control, less the hit threshold was -10%. In the case of `COc1ccc(/C=C/C(=O)Nc2ccccc2C(=O)O)cc1`, the activity increase over dofetilide control, less the hit threshold was 5% (active). As to `CNC(=O)c1cc(C(=O)c2ccc(F)cc2C(F)(F)F)c[nH]1`, the activity increase over dofetilide control, less the hit threshold is -7%. Under `O=C(NC(=S)N(CCCCO)C1CCCCC1)c1sc2ccccc2c1Cl` stands 29% (active). Under `CCCCn1nnc(NC(=O)c2ccc(-c3cccc([N+](=O)[O-])c3)o2)n1` stands -6%. The value for `Cc1cc(C(F)(F)F)c2sc(N)nc2n1` was -11%; that for `COc1ccc(NC(=O)C(=O)NNC(=O)COc2ccc(OC)cc2)cc1` was -12%; that for `O=c1c2cc(Br)ccc2nc(-c2cccc(Cl)c2)n1O` was 102% (active). Turning to `CCN(c1ccccc1)S(=O)(=O)c1ccc(NC(=S)NC(=O)c2ccc(Br)o2)cc1`, the activity increase over dofetilide control, less the hit threshold is 20% (active).

For `O=C(NC(=S)Nc1nc2c(s1)CCCC2)c1ccc(C(=O)c2ccccc2)cc1`, the activity increase over dofetilide control, less the hit threshold was -3%.

With `CCC(=O)N1CCN(c2nc(CC)nc3sc4c(c23)CCCC4)CC1`, the activity increase over dofetilide control, less the hit threshold was -30%. The value for `Cc1cc(C(F)(F)F)n(-c2ccc(N)cc2)n1` was -5%; that for `O=c1c(-c2ccccc2)nc(-c2ccccc2)cn1O` was 33% (active). Under `COc1cccc(C2C3=C(N=c4s/c(=C\c5ccc(OCC(=O)O)cc5)c(=O)n42)c2ccccc2CC3)c1` (centres undefined) stands -29%. The value for `CCOc1ccc(N(CC)C(=O)COc2cc(=O)n(C)c3ccccc23)cc1` was 1% (active). For `CCOC(=O)/C(C)=N/NC(=O)c1ccc([N+](=O)[O-])cc1`, the activity increase over dofetilide control, less the hit threshold is 17% (active).

With `C=CCNC(=S)Nc1nc2c(cc1C(=O)OCC)CCCC2`, the activity increase over dofetilide control, less the hit threshold is -4%. The value for `CCc1cccc(C)c1NC(=O)Cc1ccsc1` was -12%; that for `CCNC(=S)N/N=C1\C(=O)c2cccc3cccc1c23` was 9% (active). The value for `Cc1ccc(N=Cc2cc(Cl)cc(Cl)c2O)nc1` was 3% (active); that for `O=C1OCCC1Sc1nc2ccccc2c(=O)n1Cc1ccc(F)cc1` (centres undefined) was 9% (active). The value for `O=C(Nc1nc(-c2ccccc2)c(-c2ccccc2)o1)c1ccc(F)cc1` was 17% (active); that for `COC(=O)c1c(NC(=O)c2ccco2)sc2c1C(C(=O)OC)CC2` (centres undefined) was -18%; that for `Cc1nc(-c2nc(-c3c(C(=O)NNC(=O)c4ccc(Cl)cc4)noc3C)cs2)cs1` was -17%. Consider `CC1Cc2ccccc2N1C(=S)NC(=O)c1ccco1` (centres undefined), for which the activity increase over dofetilide control, less the hit threshold was 6% (active). Under `c1cnc2c(Oc3ncnc4sccc34)cccc2c1` stands -11%. The value for `Cn1nc(C(F)(F)F)c(-c2ccc(Br)cc2)c1NC(=O)c1cccnc1` was 6% (active); that for `COc1ccc(NC(=O)c2cc(S(=O)(=O)N3CCOCC3)ccc2N2CCOCC2)cc1` was -16%; that for `O=C(CSc1nc(N2CCCCC2)nc(N2CCCCC2)n1)c1ccccc1` was -16%. Turning to `COc1cc(Cl)c(C)cc1NC(=O)CSc1sc2c(O)cc(=O)[nH]c2c1C#N`, the activity increase over dofetilide control, less the hit threshold is 1% (active). Under `CN1CCN(c2ccc(NC(=O)c3ccc(Br)o3)cc2)CC1` stands -2%; under `Cc1cc(Cl)ccc1OC(C)C(=O)NCCc1ccc2c(c1)OCCO2` (centres undefined), -16%. The value for `CCOc1ccc(-c2cccc(NC(=O)c3ccc(Br)o3)c2)nn1` was -26%; that for `CCOc1ccc(-c2c(=O)n(O)c3ccccc3[n+]2[O-])cc1` was 74% (active); that for `CCOc1ccc(NC(=O)c2ccc3c(c2)CCN3S(C)(=O)=O)cc1` was -21%. Under `C/C(=C\C(=O)c1ccccc1)NNC(=O)c1ccc(Cl)cc1` stands 3% (active); under `Cc1cc(C)c(S(=O)(=O)Nc2cccc(-n3cnnn3)c2)c(C)c1`, -14%. On to `C=CCNC(=S)N/N=C(\C)c1ccc(OC)cc1`, for which the activity increase over dofetilide control, less the hit threshold was -4%. Under `COC(=O)c1sccc1NC(=S)N1CCN(C)CC1` stands -19%. Under `CCOC(=O)C1=C(C)NC(=O)NC1c1cccc(OC)c1OCc1ccccc1Cl` (centres undefined) stands -11%; under `COc1cccc(C=Nc2cc(C)cc(C)c2)c1O`, 3% (active). For the molecule `COc1ccccc1NC1=C(NC(C)=O)C(=O)c2ccccc2C1=O`, the activity increase over dofetilide control, less the hit threshold is -7%. Under `O=c1c([N+](=O)[O-])c(N2CCCCC2)c2ccccc2n1-c1ccccc1` stands -18%. The value for `CCCCCCCCCCn1c2c(c(=N)c3c1CCC3)CCC2` was 49% (active). `Fc1ccccc1NC(=S)N/N=C/c1ccccc1Br`: the activity increase over dofetilide control, less the hit threshold is -20%. The value for `O=[N+]([O-])c1cc(Cl)cc(/C=N/NC(=S)Nc2ccc(S(=O)(=O)N3CCOCC3)cc2)c1O` was -3%; that for `Cc1ccnc(N2CCC(C(=O)Nc3ccc(Oc4ccccc4)cc3)CC2)n1` was -11%; that for `Cc1ccc(C(=O)Nc2sc3c(c2C(=O)O)CCCCC3)o1` was -22%.

For `COC(=O)c1cccc(/C=N/NC(N)=S)c1O`, the activity increase over dofetilide control, less the hit threshold is -9%. The value for `O=c1c2c3c(sc2[nH]c(=S)n1Cc1ccco1)CCC3` was 18% (active); that for `CSc1ccccc1C(=O)NCc1ccc(C)cc1` was -16%; that for `CN(c1cccc(NS(=O)(=O)c2cccc([N+](=O)[O-])c2)c1)S(C)(=O)=O` was -19%. Under `COc1cccc(C(=O)NNC(=O)C(=O)Nc2ccc(OC)cc2OC)c1` stands 19% (active); under `Cc1ccc(/C=N/NC(=O)c2cc(C)oc2C)o1`, -5%; under `O=C(CSc1nc2cc(Cl)ccc2s1)c1cc2ccccc2o1`, 2% (active). Regarding `CC(=O)Oc1c(-c2ccco2)oc2ccccc2c1=O`, the activity increase over dofetilide control, less the hit threshold is -1%. The value for `CC(C(=O)N1CCN(c2ccc([N+](=O)[O-])cc2)CC1)N1C(=O)C2CC=CCC2C1=O` (centres undefined) was -9%; that for `Cc1ccc(-c2n[nH]c(=S)nc2-c2ccc(C)cc2)cc1` was 13% (active). The value for `COc1ccc(/C(C)=N/Nc2ccc(C(=O)O)cc2)c(OC)c1` was -12%. Under `CCOC(=O)C1=C(c2ccccc2)NC(=O)NC1c1ccc(OC)c(OC)c1` (centres undefined) stands -6%; under `Cc1nc2c(C(=O)NCCc3ccccc3)c[nH]n2c(=O)c1Cl`, -3%. As to `c1ccc(-c2ccnc3nc(N4CCN(c5ccccc5)CC4)nn23)cc1`, the activity increase over dofetilide control, less the hit threshold is -35%. The value for `O=C(Nc1ccccc1C(=O)O)c1ccc(NC(=O)C2CC2)cc1` was -2%; that for `Clc1ccc(Cc2ccccc2)nn1` was -10%; that for `CN(C)c1oc(-c2ccccc2[N+](=O)[O-])nc1C#N` was -15%. As for `O=C(NC1CCCC1)C(c1ccncc1)N(Cc1ccccc1F)C(=O)c1csnn1` (centres undefined), the activity increase over dofetilide control, less the hit threshold is -1%. Turning to `COc1cccc(C(=O)NC(=S)Nn2cnnc2)c1OC`, the activity increase over dofetilide control, less the hit threshold is -14%.

Regarding `COc1ccc(CN(C)C(=O)c2cccc(NS(=O)(=O)c3ccccc3)c2)cc1F`, the activity increase over dofetilide control, less the hit threshold was -26%.

Regarding `O=C(Nc1ccc(N2CCN(C(=O)c3ccc(Cl)cc3)CC2)cc1)c1ccc([N+](=O)[O-])o1`, the activity increase over dofetilide control, less the hit threshold is -11%. For `Cc1cc(S(=O)(=O)N2CCOCC2)ccc1OCC(=O)NCc1ccco1`, the activity increase over dofetilide control, less the hit threshold is -7%. Under `CCC(=O)Nc1ccc(C(=O)NNC(=O)c2cc([N+](=O)[O-])cc([N+](=O)[O-])c2)cc1` stands -13%.

Regarding `Cc1ccc(C(C)NC(=O)c2ccc3c(c2)OCO3)cc1C` (centres undefined), the activity increase over dofetilide control, less the hit threshold is 0%. The value for `COc1cc(-c2nnc(SCC(=O)O)n2-c2ccccc2)cc(OC)c1OC` was -9%; that for `CC(=O)Nc1ccc(S(=O)(=O)N2CCC(C(=O)O)CC2)cc1` was -6%. Under `COc1ccc(C(=O)NNC(=O)CSc2nnc(COc3ccccc3)n2C)cc1` stands -24%; under `Cn1ncc2c(O/N=C(\N)c3ccc(C(F)(F)F)cc3)ncnc21`, -15%. As for `Cc1c(-c2ccn[nH]2)cc(NC(=O)c2ccc(Cl)cc2)c(=O)n1N`, the activity increase over dofetilide control, less the hit threshold is 7% (active).

For `Cc1ccc(CS(=O)(=O)c2ncc(Cl)c(C(=O)Nc3nnc(C)s3)n2)cc1`, the activity increase over dofetilide control, less the hit threshold was -19%. Under `COc1ccc(C(=O)NC2CC3CCCC(C2)N3Cc2ccccc2)cc1` (centres undefined) stands -11%; under `Cc1cc(C)c(-c2cc(NC(=O)COC(=O)c3ccc(NC(=O)CC#N)cc3)n(-c3ccccc3)n2)cc1C`, -15%. Consider `Cc1nc(-c2ccccc2)cn(O)c1=O`, for which the activity increase over dofetilide control, less the hit threshold is 16% (active). Under `CCC1(C)CC2(CCCN(CCC(=O)c3ccccc3)C2)CCO1` (centres undefined) stands -34%; under `O=C(NC(=S)Nc1cccc(Cl)c1N1CCCCC1)c1cccs1`, -10%. Under `CCCCOc1ccc(-c2c(C#N)c(N)[nH]c(=S)c2C#N)cc1` stands 38% (active); under `N#Cc1c(-c2ccco2)c2c([nH]c1=S)CCCC2`, -9%.
